Only a selection was taken, and hits are over-represented in it overall.
HT1080NT lethal: qHTS for induction of synthetic lethality in tumor cells producing 2HG: qHTS for the HT-1080-NT fibrosarcoma cell line; hit rate 1.6% among 360,000; HT-1080-NT fibrosarcoma viability, CellTiter-Glo ATP luminescence, 48 h; AID 686970, 2013; Potency, µM (titrated, usually from 46.1 µM), for the others: top-dose activity, negative = less viability, actives largely listed as cytotoxic;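 also: NT is the 2HG producing partner of a matched IDH1 knockdown line; potency is read from the fitted curve at half-maximal effect; 0% = DMSO-treated cells and -100% = media-only wells without cells; nearly all actives have a fitted effect of over 55% in size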
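Luminescent CellTiter-Glo readout after 48 hours of compound exposure at 37 degrees C defined viability of HT-1080-NT cells. Activity was normalized to DMSO wells and cell-free media wells; concentration-response curves were fitted and assigned curve classes.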
IL1B secr inh: qHTS for Inhibitors of Inflammasome Signaling: IL-1-beta AlphaLISA Primary Screen | hit rate 4.7% among 360,000 | activity change, % at 57.5 µM | THP-1 LPS/ATP IL-1B secretion, AlphaLISA, 16 h; stronger effect = lower value | AID 743279, 2014; in the data active = activity change below about -50%; inconclusive = mostly about -30% to -49%
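THP-1 cells pretreated 1 hr with compounds (up to 57.5 uM final), then stimulated with LPS (250 ng/mL final) plus ATP (1.25 mM final); secreted IL-1B measured by AlphaLISA after 16 hr, decreased signal indicating inhibition.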
12-LOX inh: Primary qHTS assay for inhibitors of human arachidonate 12S-lipoxygenase (ALOX12): Round 2. Polyunsaturated fatty acid lipoxygenase ALOX12 (Homo sapiens), P18054. purified 12hLO, xylenol orange hydroperoxide absorbance. Potency, µM (titrated, usually from 108 µM), for inactives: top-dose activity change, negative = inhibition, hits mostly inhibitors. hit rate 1.1% among 580,000. AID 1671190, 2021; also: potency is read from the fitted curve at half-maximal effect
Target sequence (P18054 whole entry, looked up): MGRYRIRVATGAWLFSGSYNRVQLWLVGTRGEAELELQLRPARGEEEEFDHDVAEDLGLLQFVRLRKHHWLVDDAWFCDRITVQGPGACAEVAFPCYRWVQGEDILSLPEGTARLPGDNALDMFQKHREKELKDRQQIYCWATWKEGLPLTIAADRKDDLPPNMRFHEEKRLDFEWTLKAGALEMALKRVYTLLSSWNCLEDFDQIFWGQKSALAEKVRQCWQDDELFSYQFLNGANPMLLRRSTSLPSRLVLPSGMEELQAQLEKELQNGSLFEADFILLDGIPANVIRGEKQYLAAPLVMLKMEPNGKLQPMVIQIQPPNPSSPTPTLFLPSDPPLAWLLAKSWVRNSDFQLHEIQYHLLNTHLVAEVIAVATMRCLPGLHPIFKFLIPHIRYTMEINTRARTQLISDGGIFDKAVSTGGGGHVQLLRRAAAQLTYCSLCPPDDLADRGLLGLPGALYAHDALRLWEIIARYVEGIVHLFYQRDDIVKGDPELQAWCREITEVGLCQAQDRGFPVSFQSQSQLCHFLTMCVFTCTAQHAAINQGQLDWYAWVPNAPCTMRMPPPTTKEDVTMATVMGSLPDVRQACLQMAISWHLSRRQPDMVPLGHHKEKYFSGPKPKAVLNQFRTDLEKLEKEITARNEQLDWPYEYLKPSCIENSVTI
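Purified human 12hLO at 150 nM in 25 mM Hepes, 0.01% Triton X-100, pH 7.0, preincubated 15 min at room temperature with compound. Reaction started with 40 uM arachidonic acid, 30 min at room temperature. Hydroperoxide measured by Fe-xylenol orange, 573/405 nm absorbance ratio.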
DT40 TDP1 CPT: qHTS for Inhibitors of human tyrosyl-DNA phosphodiesterase 1 (TDP1): qHTS in cells in presence of CPT; Potency, µM (titrated, usually from 46.2 µM), without a hit: top-dose activity change, negative = growth inhibition, most hits filed as inhibitors; chicken DT40 Tdp1-/-;hTDP1 cells + 20 nM CPT, ATP luminescence, 48 h; AID 686979, 2013; hit rate 12% among 420,000; also: potency is read from the fitted curve at half-maximal effect; nearly all actives have a fitted effect of over 55% in size
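Cell growth measured by CellTiter-Glo luminescence after a minimum 48 h, 37 C compound exposure with 20 nM CPT in Tdp1-knockout DT40 cells stably expressing hTDP1, seeded 400/well; qHTS titration format.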
TDP1 cell noCPT: qHTS for Inhibitors of human tyrosyl-DNA phosphodiesterase 1 (TDP1): qHTS in cells in absence of CPT | DT40 Tdp1-/- hTDP1 cells, no CPT, ATP luminescence, 48 h | Potency, µM (titrated, usually from 46.2 µM), for inactives: top-dose activity change, negative = growth inhibition, actives largely listed as inhibitors | hit rate 15% among 420,000; also: potency is read from the fitted curve at half-maximal effect; nearly all actives have a fitted effect of over 55% in size
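Camptothecin absent (DMSO only). Human TDP1-complemented DT40 knockout cells, 400 cells/well, 37 °C for minimum 48 hr; ATP measured via CellTiter-Glo, 30 min dark incubation, luminescence.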
HT1080 IDH1KD tx: qHTS for induction of synthetic lethality in tumor cells producing 2HG: qHTS for the HT-1080-IDH1KD cell line. hit rate 2% among 360,000. HT-1080 IDH1 knockdown viability, ATP luminescence, 48 h. Potency, µM (titrated, usually from 46.1 µM), for inactives: at the highest dose activity, negative = toxicity, most hits filed as cytotoxic;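 also: potency is read from the fitted curve at half-maximal effect; 0% = DMSO wells and -100% = cell-free medium wells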
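CellTiter-Glo luminescence after 48 h compound exposure at 37 degrees C of IDH1-knockdown HT-1080 cells in 5% FBS RPMI. %Activity scaled between DMSO wells and cell-free media wells, with curves fitted and assigned curve classes.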
Active calls of the source: *; [ ] = another dose, or the depositor's remark. Unless noted, calls follow the shape of the dose curve; as a rule, active = well fitted curve in the direction sought with a large enough effect; inconclusive = small, poorly fitted or top-dose-only effect, or another doubt; inactive = no such curve, though single readings can be large; an effect the other way counts as inactive or inconclusive. Unless noted, % is scaled to controls: 0 for no effect and ±100 for the full control effect.

How did CCN(C[C@H]1N[C@@](CC)(C(=O)OC)[C@H]2C(=O)N(Cc3ccccc3)C(=O)[C@@H]12)C(C)=O do in these assays?
HT1080NT lethal: 0%; IL1B secr inh: 15; 12-LOX inh: -20%; DT40 TDP1 CPT: -7%; TDP1 cell noCPT: -1%; HT1080 IDH1KD tx: 2%

How did Cc1nc2c(-c3ccc(F)cc3)c(C)nn2c(C)c1CCC(=O)N1CCN(c2ccccc2)CC1 do in these assays?
HT1080NT lethal: -1%; IL1B secr inh: -14; 12-LOX inh: -18%; DT40 TDP1 CPT: 18µM*; TDP1 cell noCPT: inconclusive; HT1080 IDH1KD tx: -5%

How did O=C(NCC(c1ccco1)N1CCc2ccccc2C1)c1ccc([N+](=O)[O-])cc1 (stereo not drawn) do in these assays?
HT1080NT lethal: -9%; IL1B secr inh: 3; DT40 TDP1 CPT: inconclusive; TDP1 cell noCPT: 23µM*; HT1080 IDH1KD tx: -4%

Results for CC1(C)Oc2ccc3ccc(=O)oc3c2/C(=C/Nc2cccc(O)c2)C1=O ?
HT1080NT lethal: inconclusive; IL1B secr inh: -84*; 12-LOX inh: inconclusive; DT40 TDP1 CPT: inconclusive; TDP1 cell noCPT: 21µM*; HT1080 IDH1KD tx: inconclusive

How did Fc1ccc(C2Cn3nnc(-c4nc(-c5cccc(Cl)c5)no4)c3CO2)cc1 (stereo not drawn) do in these assays?
12-LOX inh: 20%

Results for CN1C(=O)C(C)(C)c2cc(S(=O)(=O)NCC3CCC(C(=O)NCc4ccccc4)CC3)ccc21 (stereo not drawn) ?
HT1080NT lethal: -3%; IL1B secr inh: -11; 12-LOX inh: 7%; DT40 TDP1 CPT: inconclusive; TDP1 cell noCPT: 16µM*; HT1080 IDH1KD tx: -8%

What do the screens show for `CC1CCC(NC(=O)Nc2cccs2)CC1` (stereo not drawn)?
HT1080NT lethal: -6%; IL1B secr inh: 0; 12-LOX inh: 13µM*; DT40 TDP1 CPT: -26%; TDP1 cell noCPT: -15%; HT1080 IDH1KD tx: -3%

Results for COc1ccc(NC(=O)C2(C)CCN2CCc2ccccc2)cc1OC (stereo not drawn) ?
HT1080NT lethal: 21%; IL1B secr inh: -8; 12-LOX inh: -3%; DT40 TDP1 CPT: inconclusive; TDP1 cell noCPT: inconclusive; HT1080 IDH1KD tx: 15%

What do the screens show for `Cc1ccc(C)c(C(C)NC(=O)c2cccc(F)c2)c1` (stereo not drawn)?
12-LOX inh: 0%

Results for CCN(CC)c1ccc(N)cc1 ?
HT1080NT lethal: 8.2µM*; IL1B secr inh: -66*; DT40 TDP1 CPT: 1.8µM*; TDP1 cell noCPT: 1.6µM*; HT1080 IDH1KD tx: 15µM*

How did COC(=O)c1cnc(N2CCN(c3ccccn3)CC2)c2ccccc12 do in these assays?
12-LOX inh: -4%

Results for CCOC(=O)C(=CNc1cc(C)nn1-c1ccc(C)cc1)C(=O)OCC ?
HT1080NT lethal: -21%; IL1B secr inh: -9; 12-LOX inh: 0%; DT40 TDP1 CPT: 23µM*; TDP1 cell noCPT: 9.2µM*; HT1080 IDH1KD tx: -14%

How did O=C(C[C@H]1NC(=O)c2ccccc2NC1=O)Nc1nnc(C2CCCO2)s1 (stereo partly drawn) do in these assays?
12-LOX inh: 15%

How did O=C1C=CC(c2c[nH]c3ccccc23)CC1 (stereo not drawn) do in these assays?
HT1080NT lethal: inconclusive; IL1B secr inh: -108*; 12-LOX inh: inconclusive; DT40 TDP1 CPT: inconclusive; TDP1 cell noCPT: 16µM*; HT1080 IDH1KD tx: inconclusive

Screening results: PubChem, National Center for Advancing Translational Sciences (NCATS)
